Source: the supplement of paper PMC5641865, “A screen for kinase inhibitors identifies antimicrobial imidazopyridine aminofurazans as specific inhibitors of the Listeria monocytogenes PASTA kinase PrkA” (The Journal of Biological Chemistry, 2017)
± gives the standard deviation of the averaged measurements.

tested on: Listeria monocytogenes 10403S; experiment: growth inhibition relative to ceftriaxone-alone control; higher = stronger potentiation of ceftriaxone growth inhibition; conditions: 10 µM; ceftriaxone 1 ug/ml; 12 h
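Further: End-point A600 read in BHI broth at 37 °C with 2% DMSO, inhibition computed as (1 − OD with compound plus ceftriaxone ÷ OD with ceftriaxone only) × 100.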

| SMILES | growth inhibition |
| --- | --- |
| N#CCNC(=O)c1ccc(-c2ccnc(Nc3ccc(N4CCOCC4)cc3)n2)cc1 | 33 ± 13% |
| COc1cc(Nc2c(C#N)cnc3cc(OCCCN4CCN(C)CC4)c(OC)cc23)c(Cl)cc1Cl [Bosutinib (SKI-606)] | 72.2 ± 1.1% |
| O=c1cc(N2CCOCC2)oc2c(-c3cccc4c3sc3ccccc34)cccc12 | 26.2 ± 7% |
| Cc1[nH]c(/C=C2\C(=O)Nc3ccc(S(=O)(=O)Cc4c(Cl)cccc4Cl)cc32)c(C)c1C(=O)N1CCC[C@@H]1CN1CCCC1 | 78 ± 5.2% |
| NC(=O)c1cc(-c2ccncc2)cc(-c2ccccc2)c1N | 2.14 ± 8.1% |
| O=C(O[C@H]1CN[C@H](C#Cc2cc3ncnc(Nc4ccc(OCc5cccc(F)c5)c(Cl)c4)c3s2)C1)N1CCOCC1 | 14.3 ± 11% |
| CC(C)n1nc(-c2ccc3oc(N)nc3c2)c2c(N)ncnc21 | -0.352 ± 1.4% |
| CN(c1ccc(NC(=O)Nc2c(Cl)cccc2Cl)cc1)c1ccnc(Nc2cccc(CS(C)(=O)=O)c2)n1 | -2.91 ± 0.88% |
| Nc1cc(C(F)(F)F)c(-c2cc(N3CCOCC3)nc(N3CCOCC3)n2)cn1 | 47 ± 35% |
| NC(=O)c1ccc(N(C(N)=O)c2c(F)cccc2F)nc1-c1ccc(F)cc1F | 3.69 ± 12% |
| COc1cc(Nc2ncc3c(C)nc(-c4cccc(Oc5ccccc5)c4)n3n2)cc(OC)c1OC | -18.3 ± 17% |
| Fc1ccc(-c2ncn(C3CCNCC3)c2-c2ccnc(Oc3ccc4c(c3)OCO4)n2)cc1 | -3.86 ± 1.5% |
| CC(C)(CO)CNC(=O)c1ccc2c(c1)/C(=N/Nc1ccc(S(N)(=O)=O)cc1)C(=O)N2 | -13.4 ± 16% |
| N#CC(=C(/N)Sc1ccccc1N)/C(C#N)=C(\N)Sc1ccccc1N | 51.1 ± 42% |
| CC1=C(C(=O)Nc2ccc3[nH]nc(C)c3c2)C(c2ccc(C(F)(F)F)cc2)CC(=O)N1 (stereo not drawn) | -1.71 ± 13% |
| COc1ccccc1-c1cc(/C=C2\C(=O)Nc3ncc(Br)cc32)cc(Br)c1O | -8.54 ± 8.1% |
| Cc1[nH]c(/C=C2\C(=O)Nc3ccccc32)c(C)c1CCC(=O)O | 98.7 ± 2.4% |
| COc1cccc(-n2ncc3c(N/N=C/c4ccncc4)ncnc32)c1 | -5.6 ± 4.6% |
| CC(C)(C)c1cnc(CSc2cnc(NC(=O)C3CCNCC3)s2)o1 | 29.5 ± 24% |

| SMILES | growth inhibition |
| --- | --- |
| CCN(CC)CCCCNc1ncc2cc(-c3cc(OC)cc(OC)c3)c(NC(=O)NC(C)(C)C)nc2n1 | 23.2 ± 6.8% |
| COc1cc2ncnc(Nc3ccc(F)c(Cl)c3)c2cc1OCCCN1CCOCC1 [Gefitinib (Iressa)] | 31 ± 21% |
| COC(=O)Nc1nc2cc(Oc3cccc(NC(=O)Nc4cc(C(F)(F)F)ccc4F)c3)ccc2[nH]1 | -5.06 ± 1.8% |
| c1cc(-c2cnn3nc(N4CCOCC4)ccc23)nc(NC2CC2)n1 | -1.92 ± 0.84% |
| O=S(=O)(CCNCc1ccc(-c2ccc3ncnc(Nc4ccc(OCc5cccc(F)c5)c(Cl)c4)c3c2)o1)c1ccccc1 | -0.141 ± 13% |
| COc1cc(/C=N/Nc2ncnc3[nH]ncc23)ccc1O | 6.52 ± 10% |
| Cc1ccc2c(-c3ccnc(Nc4cccc(C(F)(F)F)c4)n3)c(-c3ccccc3)nn2n1 | -3.53 ± 4.7% |
| COc1cc(Nc2ncc(F)c(Nc3ccc4c(n3)N(COP(=O)(O)O)C(=O)C(C)(C)O4)n2)cc(OC)c1OC | 10.1 ± 12% |
| COc1ccc(Nc2ncc(-c3ccccc3)o2)cc1OC | 10.7 ± 3.4% |
| Nc1ncnc2occ(-c3ccc(NC(=O)Nc4cc(C(F)(F)F)ccc4F)cc3)c12 | -0.902 ± 0.59% |
| CS(=O)(=O)N1CCN(Cc2cc3nc(-c4cccc5[nH]ncc45)nc(N4CCOCC4)c3s2)CC1 | 25.2 ± 21% |
| COc1cccc(-n2ncc3c(N/N=C/c4ccc(S(C)(=O)=O)cc4)ncnc32)c1 | -2.76 ± 9.3% |
| CCn1c(-c2nonc2N)nc2ccc(F)cc21 | -0.804 ± 2.6% |
| COc1cc2/c(=N/c3ccc(Br)cc3F)nc[nH]c2cc1OCC1CCN(C)CC1 [Vandetanib (Zactima)] | 24.2 ± 29% |
| CN1CCC(C(=O)Nc2n[nH]c3nc(-c4ccc(O)cc4)c(Br)cc23)CC1 | -3.78 ± 12% |
| COC(=O)Nc1nc2cc(Oc3ccc(NC(=O)Nc4ccccc4)cc3)ccc2[nH]1 | 8.77 ± 1.8% |
| Cn1cc(-c2ccc3nnc(Sc4ccc5ncccc5c4)n3n2)cn1 | 18 ± 20% |
| [O-][S+]1CCN(Cc2ccc(-c3ccc4ncnc(Nc5ccc(OCc6cccc(F)c6)c(Cl)c5)c4c3)o2)CC1 | -4.71 ± 1.9% |
| Cn1cc(C=C2C(=O)Nc3cccnc32)c2ccccc21 | -13 ± 19% |
